Laboratory results: the supplement of paper PMC11732987, “Enantioselective OTUD7B fragment discovery through chemoproteomics screening and high-throughput optimisation” (Communications Chemistry, 2025)
Values without a mark were called inactive.

Assays:
Assay in all cases: log2 ratio of Biotin-Ahx-Ub-VS probe labelling (fragment/DMSO); higher = less target engagement (more negative = stronger competition), active = hit call of the paper (q ≤ 0.05, log2 ratio ≤ -1)
Details in all cases: compound concentration: 200 uM; treatment time: 3 h
[1] = biological target: T1, USP19 (UniProt O94966)
T1 sequence (whole entry): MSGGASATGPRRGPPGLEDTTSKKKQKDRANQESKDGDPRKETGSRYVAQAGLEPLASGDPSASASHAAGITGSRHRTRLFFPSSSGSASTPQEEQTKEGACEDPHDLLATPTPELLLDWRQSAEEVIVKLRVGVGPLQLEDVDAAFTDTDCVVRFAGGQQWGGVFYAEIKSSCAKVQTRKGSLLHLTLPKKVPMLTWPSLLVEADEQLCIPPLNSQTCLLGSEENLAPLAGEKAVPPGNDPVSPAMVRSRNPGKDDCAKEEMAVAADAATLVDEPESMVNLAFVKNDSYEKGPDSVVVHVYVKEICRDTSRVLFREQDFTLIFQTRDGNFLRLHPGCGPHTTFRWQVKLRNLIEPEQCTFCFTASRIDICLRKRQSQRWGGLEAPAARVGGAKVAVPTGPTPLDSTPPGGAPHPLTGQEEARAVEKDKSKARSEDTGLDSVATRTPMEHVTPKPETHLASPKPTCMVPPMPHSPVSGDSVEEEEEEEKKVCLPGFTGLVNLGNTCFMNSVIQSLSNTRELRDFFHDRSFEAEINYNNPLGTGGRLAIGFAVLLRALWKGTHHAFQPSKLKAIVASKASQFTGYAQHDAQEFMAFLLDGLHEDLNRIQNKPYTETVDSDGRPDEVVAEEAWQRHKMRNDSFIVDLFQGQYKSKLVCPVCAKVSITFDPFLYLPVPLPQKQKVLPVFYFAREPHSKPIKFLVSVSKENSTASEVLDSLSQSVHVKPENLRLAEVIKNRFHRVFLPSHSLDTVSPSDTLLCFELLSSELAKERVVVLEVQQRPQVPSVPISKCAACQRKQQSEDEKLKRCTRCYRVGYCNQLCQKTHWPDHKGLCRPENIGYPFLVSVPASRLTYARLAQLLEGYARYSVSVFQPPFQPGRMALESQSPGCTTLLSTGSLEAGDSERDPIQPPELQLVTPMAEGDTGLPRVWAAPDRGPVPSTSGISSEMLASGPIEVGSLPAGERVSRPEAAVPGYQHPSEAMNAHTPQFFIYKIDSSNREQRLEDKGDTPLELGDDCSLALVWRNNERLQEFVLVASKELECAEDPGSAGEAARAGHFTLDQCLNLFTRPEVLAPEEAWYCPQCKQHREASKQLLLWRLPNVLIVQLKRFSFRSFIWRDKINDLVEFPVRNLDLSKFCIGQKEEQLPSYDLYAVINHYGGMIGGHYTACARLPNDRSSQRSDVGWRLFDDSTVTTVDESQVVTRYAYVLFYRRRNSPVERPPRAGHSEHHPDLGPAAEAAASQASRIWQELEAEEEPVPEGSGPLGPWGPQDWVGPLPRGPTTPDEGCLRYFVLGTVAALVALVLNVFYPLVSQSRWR
Method in brief: (§1)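 The table lists average log2 ratios of fragment over vehicle, from an unpaired t-test on global-median-normalised Spectronaut label-free quantities. Proteins with ≥2 unique peptides were used. Samples were HEK293T lysate (495 µg) treated in triplicate with fragment at 200 µM or vehicle for 3 h, then with Biotin-Ahx-Ub-VS (0.5 µM final) for 1 h, with labelled DUBs NeutrAvidin-enriched and run by diaPASEF LC-MS/MS.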

[2] = biological target: USP24 (UniProt Q9UPU5)
Chain of USP24 (Q9UPU5 whole entry): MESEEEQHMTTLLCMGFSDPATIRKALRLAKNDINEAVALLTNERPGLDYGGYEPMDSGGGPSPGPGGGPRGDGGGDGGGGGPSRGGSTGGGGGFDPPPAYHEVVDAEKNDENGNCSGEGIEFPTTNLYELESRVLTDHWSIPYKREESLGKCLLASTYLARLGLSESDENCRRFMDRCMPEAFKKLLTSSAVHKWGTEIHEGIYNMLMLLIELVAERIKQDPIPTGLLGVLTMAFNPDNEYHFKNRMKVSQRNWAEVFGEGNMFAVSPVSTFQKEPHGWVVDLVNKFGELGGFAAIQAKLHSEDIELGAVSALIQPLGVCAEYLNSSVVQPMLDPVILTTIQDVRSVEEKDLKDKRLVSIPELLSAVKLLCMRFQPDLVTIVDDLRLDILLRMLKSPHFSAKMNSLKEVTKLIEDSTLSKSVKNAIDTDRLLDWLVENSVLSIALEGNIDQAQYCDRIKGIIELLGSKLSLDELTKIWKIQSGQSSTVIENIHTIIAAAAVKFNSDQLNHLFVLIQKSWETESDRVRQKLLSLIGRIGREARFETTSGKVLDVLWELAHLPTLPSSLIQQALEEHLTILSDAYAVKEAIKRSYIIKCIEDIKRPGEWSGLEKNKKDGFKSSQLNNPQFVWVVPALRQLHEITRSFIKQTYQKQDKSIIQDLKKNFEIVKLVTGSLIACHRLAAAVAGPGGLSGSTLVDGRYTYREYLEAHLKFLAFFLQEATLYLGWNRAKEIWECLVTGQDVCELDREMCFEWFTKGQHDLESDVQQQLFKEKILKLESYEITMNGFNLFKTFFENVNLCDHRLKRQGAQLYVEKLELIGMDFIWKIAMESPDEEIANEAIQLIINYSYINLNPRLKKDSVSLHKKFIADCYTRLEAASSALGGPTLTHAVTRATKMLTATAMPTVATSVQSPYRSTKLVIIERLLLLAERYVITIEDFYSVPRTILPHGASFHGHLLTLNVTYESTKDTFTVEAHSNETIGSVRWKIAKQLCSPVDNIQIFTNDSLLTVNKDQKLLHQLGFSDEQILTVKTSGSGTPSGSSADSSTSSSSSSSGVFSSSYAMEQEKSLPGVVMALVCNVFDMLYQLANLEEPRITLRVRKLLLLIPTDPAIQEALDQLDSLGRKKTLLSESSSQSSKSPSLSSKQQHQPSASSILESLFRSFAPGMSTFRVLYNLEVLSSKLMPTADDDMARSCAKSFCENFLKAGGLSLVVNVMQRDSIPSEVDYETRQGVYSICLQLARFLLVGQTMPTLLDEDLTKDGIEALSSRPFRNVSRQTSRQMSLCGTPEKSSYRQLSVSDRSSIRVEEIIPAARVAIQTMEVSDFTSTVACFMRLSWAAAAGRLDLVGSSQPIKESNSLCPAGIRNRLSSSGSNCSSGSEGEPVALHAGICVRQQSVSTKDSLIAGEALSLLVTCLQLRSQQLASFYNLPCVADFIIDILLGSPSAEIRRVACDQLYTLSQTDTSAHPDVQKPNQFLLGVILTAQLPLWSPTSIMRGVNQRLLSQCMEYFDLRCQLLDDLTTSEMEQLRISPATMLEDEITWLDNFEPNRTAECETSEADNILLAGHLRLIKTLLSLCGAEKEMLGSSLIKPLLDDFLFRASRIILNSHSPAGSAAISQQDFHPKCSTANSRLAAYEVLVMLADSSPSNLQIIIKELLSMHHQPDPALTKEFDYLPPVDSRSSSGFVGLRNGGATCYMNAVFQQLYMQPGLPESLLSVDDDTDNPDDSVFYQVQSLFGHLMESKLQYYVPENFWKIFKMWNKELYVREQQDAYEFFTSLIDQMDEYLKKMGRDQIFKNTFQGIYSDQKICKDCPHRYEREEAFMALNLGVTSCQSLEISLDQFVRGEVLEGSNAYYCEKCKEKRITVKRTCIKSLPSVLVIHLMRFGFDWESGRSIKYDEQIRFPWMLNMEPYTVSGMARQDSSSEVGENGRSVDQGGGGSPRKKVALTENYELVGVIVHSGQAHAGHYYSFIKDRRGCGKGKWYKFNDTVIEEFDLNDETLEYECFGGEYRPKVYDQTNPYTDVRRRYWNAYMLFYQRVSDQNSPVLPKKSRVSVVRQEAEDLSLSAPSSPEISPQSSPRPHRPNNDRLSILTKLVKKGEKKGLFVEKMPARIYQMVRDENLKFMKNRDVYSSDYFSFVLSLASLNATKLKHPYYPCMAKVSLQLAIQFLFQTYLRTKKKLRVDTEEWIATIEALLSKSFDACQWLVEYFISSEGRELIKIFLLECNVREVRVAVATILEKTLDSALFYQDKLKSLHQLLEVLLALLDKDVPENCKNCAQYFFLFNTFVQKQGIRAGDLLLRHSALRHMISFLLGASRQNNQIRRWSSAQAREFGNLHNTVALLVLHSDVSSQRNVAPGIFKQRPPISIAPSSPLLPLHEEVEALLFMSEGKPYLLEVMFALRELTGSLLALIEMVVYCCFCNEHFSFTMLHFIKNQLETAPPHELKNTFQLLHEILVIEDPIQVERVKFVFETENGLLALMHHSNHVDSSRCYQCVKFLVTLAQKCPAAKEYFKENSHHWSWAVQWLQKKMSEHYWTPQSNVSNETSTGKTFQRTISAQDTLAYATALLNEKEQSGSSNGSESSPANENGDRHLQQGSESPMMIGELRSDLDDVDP
Method in brief: as §1

[3] = biological target: T2, USP25 (UniProt Q9UHP3)
T2 sequence (whole entry): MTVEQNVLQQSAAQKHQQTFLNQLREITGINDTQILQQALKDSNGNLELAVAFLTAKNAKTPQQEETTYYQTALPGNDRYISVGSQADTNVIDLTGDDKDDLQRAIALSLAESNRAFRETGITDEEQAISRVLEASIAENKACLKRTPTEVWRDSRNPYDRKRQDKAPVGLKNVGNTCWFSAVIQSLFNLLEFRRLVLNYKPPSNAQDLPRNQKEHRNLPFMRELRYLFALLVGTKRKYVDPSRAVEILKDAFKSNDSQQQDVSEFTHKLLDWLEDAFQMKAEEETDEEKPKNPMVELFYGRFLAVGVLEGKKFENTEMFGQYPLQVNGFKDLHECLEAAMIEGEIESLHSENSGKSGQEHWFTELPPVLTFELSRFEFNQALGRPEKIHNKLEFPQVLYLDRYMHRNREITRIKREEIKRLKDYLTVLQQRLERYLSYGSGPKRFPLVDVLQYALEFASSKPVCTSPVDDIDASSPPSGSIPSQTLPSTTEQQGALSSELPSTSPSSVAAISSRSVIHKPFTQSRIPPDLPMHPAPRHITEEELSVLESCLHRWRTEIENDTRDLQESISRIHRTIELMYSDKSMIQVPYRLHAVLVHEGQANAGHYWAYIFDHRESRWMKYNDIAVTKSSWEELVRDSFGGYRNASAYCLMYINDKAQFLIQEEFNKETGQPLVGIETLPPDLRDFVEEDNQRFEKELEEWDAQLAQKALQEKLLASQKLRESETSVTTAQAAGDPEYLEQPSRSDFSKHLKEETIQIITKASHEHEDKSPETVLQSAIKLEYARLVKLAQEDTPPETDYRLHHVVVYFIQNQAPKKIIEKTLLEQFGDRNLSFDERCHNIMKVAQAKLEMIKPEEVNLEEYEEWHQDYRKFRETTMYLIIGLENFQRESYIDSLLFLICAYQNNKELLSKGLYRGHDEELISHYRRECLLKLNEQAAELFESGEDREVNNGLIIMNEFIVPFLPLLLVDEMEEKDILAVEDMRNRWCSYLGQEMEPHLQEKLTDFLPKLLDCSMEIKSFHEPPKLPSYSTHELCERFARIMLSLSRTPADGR
Method in brief: as §1

[4] = biological target: T3, USP28 (UniProt Q96RU2)
T3 sequence (whole entry): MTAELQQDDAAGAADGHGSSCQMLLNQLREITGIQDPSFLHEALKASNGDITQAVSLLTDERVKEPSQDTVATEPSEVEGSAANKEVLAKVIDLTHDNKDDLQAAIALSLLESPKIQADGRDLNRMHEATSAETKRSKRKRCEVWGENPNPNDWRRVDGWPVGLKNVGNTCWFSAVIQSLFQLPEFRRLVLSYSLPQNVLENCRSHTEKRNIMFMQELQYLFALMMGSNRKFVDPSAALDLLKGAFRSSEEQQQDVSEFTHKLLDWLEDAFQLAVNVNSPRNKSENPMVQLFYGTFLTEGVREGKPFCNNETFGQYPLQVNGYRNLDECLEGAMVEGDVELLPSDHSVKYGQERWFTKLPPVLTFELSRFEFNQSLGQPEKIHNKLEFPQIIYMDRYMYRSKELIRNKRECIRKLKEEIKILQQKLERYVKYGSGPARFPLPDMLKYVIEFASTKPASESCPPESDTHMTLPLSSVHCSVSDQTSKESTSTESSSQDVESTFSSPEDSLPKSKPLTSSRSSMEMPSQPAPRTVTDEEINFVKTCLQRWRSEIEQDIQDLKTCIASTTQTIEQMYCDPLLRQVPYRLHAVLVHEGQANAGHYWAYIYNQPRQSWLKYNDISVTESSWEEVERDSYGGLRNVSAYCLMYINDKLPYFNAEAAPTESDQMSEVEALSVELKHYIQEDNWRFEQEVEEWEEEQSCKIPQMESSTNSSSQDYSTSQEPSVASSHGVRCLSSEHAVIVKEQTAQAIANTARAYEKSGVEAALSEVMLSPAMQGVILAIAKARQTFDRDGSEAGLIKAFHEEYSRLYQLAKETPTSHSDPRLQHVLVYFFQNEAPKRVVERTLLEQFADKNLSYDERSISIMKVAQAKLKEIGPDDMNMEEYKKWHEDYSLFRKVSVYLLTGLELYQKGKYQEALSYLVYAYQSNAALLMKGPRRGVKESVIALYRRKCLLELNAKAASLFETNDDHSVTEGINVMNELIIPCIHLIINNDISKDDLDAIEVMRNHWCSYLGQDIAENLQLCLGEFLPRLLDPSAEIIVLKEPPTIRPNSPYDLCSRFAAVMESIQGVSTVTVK
Method in brief: as §1

**Q.** With `O=C(CCl)Nc1cc2c(cc1Cl)OCCCO2` as the compound, how does the “log2 ratio of Biotin-Ahx-Ub-VS probe labelling” value (“log2 ratio” for short) [1] read?
**A.** Its value is 0.113.

**Q.** And the “log2 ratio” value [2]?
**A.** The value was 0.00346.

**Q.** And the “log2 ratio” value [3]?
**A.** The value was -2.47 (active).

**Q.** And the “log2 ratio” value [4]?
**A.** Its value is -1.92 (active).
